In PubChem BioAssay (NCI):
This is part of a sample that, as a whole, favours compounds with a hit. Of some 79,000 tested, about 15% had one in any assay. The source made the active and inactive calls. No stated cut-off is given here; in the data, active means growth inhibition above about 70%; inactive means the rest.

Assays:
[1] = NCI Yeast Anticancer Drug Screen. Data for the rad50 strain (AID 155);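 further: 0% = growth of vehicle-only cultures of the same strain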; conditions: S. cerevisiae rad50 strain growth inhibition; at 50.0 µM; active compounds read high
Procedure, shortened: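 A DNA repair-deficient yeast mutant serves as the test organism; compound-induced growth inhibition is calculated against vehicle-treated cells.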

[2] = NCI Yeast Anticancer Drug Screen. Data for the mec2-1 strain (AID 157); conditions: S. cerevisiae mec2-1 strain, at 50.0 µM, active compounds read high
Procedure, shortened: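 Each compound was tested on mec2-1 yeast, a strain altered in DNA damage repair or cell cycle control. Growth inhibition is reported relative to vehicle.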

[3] = NCI Yeast Anticancer Drug Screen. Data for the sgs1 mgt1 strain (AID 161);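 further: 0% = growth of cultures given vehicle only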; conditions: S. cerevisiae sgs1 mgt1 strain, at 50.0 µM, active compounds read high
Procedure, shortened: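 Inhibition of yeast growth, normalised to vehicle-treated controls, is reported for a strain bearing genetic alterations in DNA damage repair.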

[4] = NCI Yeast Anticancer Drug Screen. Data for the cln2 rad14 strain (AID 165);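 further: 0% = growth equal to vehicle treated cultures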; conditions: S. cerevisiae cln2 rad14 strain, at 50.0 µM, active compounds read high
Procedure, shortened: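 Test compounds were added to cln2 rad14 yeast cultures; inhibition of growth was then determined by comparison with vehicle treatment.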

[5] = NCI Yeast Anticancer Drug Screen. Data for the bub3 strain (AID 167); conditions: S. cerevisiae bub3 mutant strain, at 50.0 µM, active compounds read high
Procedure, shortened: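 Inhibition values come from growth of compound-treated mutant yeast normalised to vehicle-treated controls.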

[6] = NCI Yeast Anticancer Drug Screen. Data for the mlh1 rad18 strain (AID 175); conditions: S. cerevisiae mlh1 rad18 strain growth inhibition; at 50.0 µM; active compounds read high
Procedure, shortened: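 Inhibition values reflect reduced growth of mutant yeast versus vehicle-treated controls following compound exposure; the mutations affect DNA damage repair.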

Measured: growth inhibition

O=C(O)C1C2Cc3ccccc3C21 (centres undefined)
inactive: [1] 18.1% | [2] 10.4% | [3] -8.35% | [4] -5.9% | [5] -20.3% | [6] -12.6%

C=CP(=O)(OCCCl)OCCCl
inactive: [1] 24.5% | [2] -0.7% | [3] 2.3% | [4] 18.1% | [5] -1.6% | [6] 12.9%

CCN1C(=O)NC(=O)C(CC)(N2CCCCC2)C1=O (centres undefined)
inactive: [1] 10.7% | [2] 7.95% | [3] 5% | [4] 15% | [5] 2.55% | [6] 25.4%

O=[N+]([O-])CCCl
inactive: [1] 3.8% | [2] 2.1% | [3] -3.4% | [4] 3.9% | [5] 3.95% | [6] -3.9%

CC(=O)c1ccc(NC(O)C(Cl)(Cl)Cl)cc1 (centres undefined)
inactive: [1] 5.75% | [2] 18.9% | [3] -0.25% | [4] -12.2% | [5] 18.8% | [6] 22.4%

COc1cccc2c1C(=O)c1c(O)c3c(c(O)c1C2=O)CC(O)(C(C)=O)CC3OC1CC([N+](C)(C)C)C(O)C(C)O1 (centres undefined)
active: [1] 97% | [2] 98.5% | [3] 97.9% | [4] 92.5% | [5] 98.3% | [6] 95.8%

COc1ccc2c(c1OC)C[C@@H]1c3c(cc4c(c3-2)OCO4)CCN1C
inactive: [1] 21.2% | [2] -30.2% | [3] -23.6% | [4] -14.6% | [5] -0.6% | [6] -56.5%

CC1CN=C(Nc2ccc(F)c(Cl)c2)S1 (centres undefined)
inactive: [1] -14.4% | [2] -16.1% | [3] -44.9% | [4] 8.65% | [5] -0.25% | [6] -22.9%

CC12CCC3C(CCC4(C)CC(OC(=O)Cc5ccc(N(CCCl)CCCl)cc5)CCC34C)C1CCC2=O (centres undefined)
inactive: [1] -10.4% | [2] 2.85% | [3] -2.3% | [4] -1.4% | [5] -4.8% | [6] 3.65%

O=[N+]([O-])c1ccc(C2C3C(c4ccccc4)=NCCCN32)cc1 (centres undefined)
inactive: [1] -0.2% | [2] 12.2% | [3] -8% | [4] -15.2% | [5] -12.2% | [6] -14.7%

CN(CC(N)=O)C(=O)N(CCCl)N=O
inactive: [1] 7.8% | [2] 1.6% | [3] -11.5% | [4] -18.7% | [5] 1.55% | [6] -41.5%

CC1CNC2C(=O)NC(=O)NC2N1 (centres undefined)
inactive: [1] 3.15% | [2] 1.95% | [3] -10.2% | [4] -5.25% | [5] 5.2% | [6] -4.7%

S=c1nccc[nH]1
inactive: [1] 37.5% | [2] 24.2% | [3] 34.5% | [4] 37.5% | [5] 0.35% | [6] 17.4%

C1CC[N-]CC1.C1CC[N-]CC1.[Cl][Pd][Cl]
inactive: [1] 1.25% | [2] 8.8% | [3] 13% | [4] -23.6% | [5] 10.8% | [6] 15.4%

CC[n+]1c(C)n(-c2ccccc2)c(=O)c2ccccc21
inactive: [1] -0.3% | [2] -6.85% | [3] 4.75% | [4] 18.2% | [5] -10.9% | [6] 6.25%

CC[CH2][Sn](=[O])[CH2]c1ccccc1
inactive: [1] 11.9% | [2] 24.6% | [3] 13.6% | [4] 8.9% | [5] 17.5% | [6] -44.5%

NCCN1CC2CCC(CC2)C1
inactive: [1] -53.1% | [2] -48.3% | [3] -27.1% | [4] -5.75% | [5] -3.55% | [6] -11.7%

[NH-]C(CO)C(=O)O.[NH-]C(CO)C(=O)O.[Pd+2] (centres undefined)
inactive: [1] -8.55% | [2] -3.9% | [3] -6.15% | [4] -7.2% | [5] -5.95% | [6] 15.9%

CCOC(=O)C1=C(OC(OCC)C(CC)[Se]c2ccccc2)CCC1 (centres undefined)
inactive: [1] 50.4% | [2] 10.6% | [3] 40% | [4] 22.4% | [5] 22.7% | [6] 39.9%

C[n+]1c[se]cn1
inactive: [1] -2.9% | [2] 9.25% | [3] -8.2% | [4] 1.2% | [5] -14.1% | [6] 0.55%

N.O=S(=O)(O)O.[Al]
inactive: [1] 6.55% | [2] 7.45% | [3] 4.85% | [4] -3.8% | [5] -5.1% | [6] -2.4%

CCCN1CCC2(CC1)COCc1ccccc12
inactive: [1] 30.8% | [2] 26.9% | [3] 28.4% | [4] 12.6% | [5] 15.1% | [6] 34.8%

C1CC[N-]CC1.CC(=N\O)/C(C)=N/O.CC(=N\O)/C(C)=N/O.C[CH-]C(C)O.[Co+2]
inactive: [1] -2% | [2] -7.15% | [3] 36.3% | [4] 8.2% | [5] -13.1% | [6] 39.9%

CC1(C(N)Cc2c[nH]c3ccccc23)OCCO1 (centres undefined)
inactive: [1] -7.7% | [2] -0.1% | [3] -28.6% | [4] -6.55% | [5] -0.25% | [6] 4.1%

CC[n+]1c(/C=C/c2ccc(N(CCCl)CCCl)cc2)ccc2cc(NC(=O)/C=C/c3ccccc3)ccc21
active: [1] 82.1% | [2] 86.5% | [3] 87.7% | [4] 85.5% | [5] 86.5% | [6] 82%

CC(=O)C1C(c2ccccc2)C2(C)OC(=O)C(C#N)C12C (centres undefined)
inactive: [1] -17.6% | [2] 18.9% | [3] 9% | [4] 32.3% | [5] 21.8% | [6] 33.2%

Cc1cccc(N)c1N
inactive: [1] 24.1% | [2] -15.1% | [3] 11.1% | [4] 0.4% | [5] -0.45% | [6] 13.7%

O=C(O)C(CSC(c1ccccc1)(c1ccccc1)c1ccccc1)N=Cc1cccs1 (centres undefined)
inactive: [1] -8% | [2] -1.65% | [3] -1.95% | [4] -33.9% | [5] 43.3% | [6] -18.2%

CC(C)OC(=O)Nc1cccc(Cl)c1
inactive: [1] 25.9% | [2] 1.75% | [3] 23.9% | [4] -3.85% | [5] 0.3% | [6] 4.5%

NS(=O)(=O)c1ccc([As](=O)(O)O)cc1
inactive: [1] -1.1% | [2] -3.85% | [3] 5% | [4] -45.5% | [5] 12.2% | [6] -15.7%

CNC(=O)Oc1ccccc1C(N)=O
inactive: [1] 10.4% | [2] -1.8% | [3] -14.8% | [4] -46.8% | [5] -4.55% | [6] 7.3%

CCN(CC)CC(=O)c1ccccc1
inactive: [1] -24.1% | [2] -8.85% | [3] -21.2% | [4] 9.45% | [5] 3.15% | [6] -45.7%

O=P1(N(CCCl)CCCl)Nc2cc3ccccc3cc2N1
inactive: [1] -5.65% | [2] -15.7% | [3] -4.45% | [4] -108% | [5] -15.5% | [6] -14.6%

C1CN([PH+](N2CC2)N2CC2)CCO1.C1CN([PH+](N2CC2)N2CC2)CCO1.[I][Pd][I]
inactive: [1] 3.9% | [2] 6.7% | [3] -5.7% | [4] -8.05% | [5] 0% | [6] -4.4%

CCn1/c(=N\N=O)sc2ccccc21
inactive: [1] -4.1% | [2] 6.05% | [3] -4.2% | [4] -23.9% | [5] -35.3% | [6] 3.6%

O=[N+]([O-])c1ccc([As](=O)(O)c2cccc([N+](=O)[O-])c2)cc1
inactive: [1] 0.8% | [2] 1.3% | [3] 0.65% | [4] -28.9% | [5] 38.9% | [6] 7.4%

COc1ccc(CC2C3=C(CCCC3)CCN2C)cc1 (centres undefined)
inactive: [1] 45.2% | [2] 21.9% | [3] 28.6% | [4] 21.8% | [5] 17.6% | [6] -25.8%

CCOC(=O)N=C=O
inactive: [1] -17.8% | [2] 4.7% | [3] -15.7% | [4] 11.9% | [5] -3.1% | [6] -1.85%

O=c1cc(O)c2ccccc2o1
inactive: [1] 26.1% | [2] -1.55% | [3] -4.1% | [4] 15.6% | [5] -10.2% | [6] 14.3%

Cc1nnc2n1-c1ccccc1C(=S)N1CSCC21 (centres undefined)
inactive: [1] -22% | [2] -0.25% | [3] -24.7% | [4] 8.15% | [5] -6.7% | [6] -0.45%

O.[Co].[NH2-].[NH2-].[NH2-].[NH2-].[NH2-]
inactive: [1] 27.9% | [2] -27.1% | [3] 36.2% | [4] 12.8% | [5] 24.2% | [6] 33.4%

C[CH2][Sn]([CH2]C)([O]C(=O)c1ccc(F)cc1)[O]C(=O)c1ccc(F)cc1
inactive: [1] 30.5% | [2] 17.7% | [3] 38.5% | [4] 15.1% | [5] 15.2% | [6] 17.6%

CCC/C=C/C=C/C(=O)OC1/C(=C/C(=O)OC)CC2CC(C(C)O)OC(=O)CC(O)CC3CC(OC(C)=O)C(C)(C)C(O)(CC4C/C(=C/C(=O)OC)CC(/C=C/C(C)(C)C1(O)O2)O4)O3 (centres undefined)
inactive: [1] 15.7% | [2] -5.2% | [3] -7.85% | [4] 21.3% | [5] 6.15% | [6] 23.1%

C[C@]12C=CC(=O)NC[C@@H]1CC[C@@H]1[C@@H]2CC[C@]2(C)[C@@H](OC(=O)COc3ccc(N(CCCl)CCCl)cc3)CC[C@@H]12
inactive: [1] 18.1% | [2] 5.05% | [3] 8.1% | [4] 1.2% | [5] 3.05% | [6] -7.65%
